From PubChem BioAssay (Tox21)
Results filed as inconclusive are left out. A call without a number means that no potency is given here. Calls of active or inactive are those of the source. Unless noted, calls come from the whole dose curve; as a rule, active = well fitted curve in the direction sought with a large enough effect in the repeat runs; inconclusive = weak or mixed curves; inactive = no such curve, though single readings can be large; an effect the other way counts as inactive or inconclusive.

What was measured:
[1] = qHTS assay to identify small molecule agonists of the NFkB signaling pathway - cell viability counter screen (AID 1159515; calls by dose curve; note: series mostly up to about 61 µM; nearly all actives have a fitted effect of over 55% in size)
Procedure, shortened: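 Multiplexed viability readout: after the 5 hr compound exposure and 1.5 hr FRET substrate step, CellTiter-Glo reagent went into the same NFkB-bla ME-180 wells; ATP luminescence was measured after 30 min at room temperature.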

[2] = qHTS assay to identify small molecule agonists of the endoplasmic reticulum stress response signaling pathway (AID 1159516; active = well fitted activation curve with a large enough effect in the signal ratio in the repeat runs, not every such curve was filed as active; the % refers to the signal ratio; note: potency is the fitted concentration of half-maximal effect)
Procedure, shortened: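 Tox21 10K library screened in quantitative HTS format on ESRE-bla HeLa cells, a beta-lactamase reporter under ER stress response element control; 5 hr treatment, FRET read.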

[3] = qHTS assay to identify small molecule agonists of the endoplasmic reticulum stress response signaling pathway - cell viability counter screen (AID 1159517; calls by dose curve; note: series mostly up to about 61 µM; nearly all actives have a fitted effect of over 50% in size)
Procedure, shortened: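 Cells, HeLa ESRE-bla; density, 1,500/well; dosing, 5 hr at 37 C, 5% CO2; readout, CellTiter-Glo luminescence after 30 min RT.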

[4] = qHTS assay to identify small molecule antagonists of the retinoid-related orphan receptor gamma (ROR-gamma) signaling pathway - cell viability counter screen (AID 1159520); note: nearly all actives have a fitted effect of over 50% in size
Procedure, shortened: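 Cytotoxicity was read from cellular ATP (CellTiter-Glo luminescence) after 16 hr at 37 C with 1 uM doxycycline induction. The inducer was added 2 hr after compound transfer to Tet-on ROR gamma CHO cells.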

[5] = qHTS assay to identify small molecule agonists of the AP-1 signaling pathway - cell viability counter screen (AID 1159525; calls by dose curve; note: nearly all actives have a fitted effect of over 55% in size)
Procedure, shortened: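 Luminescent ATP readout (Cell Titer Glo, 30 min RT), normalised to DMSO and tetra n-octyl ammonium bromide controls. Cells were ME-180 AP-1-bla in 0.5% dialyzed FBS Opti-MEM, with a 5 h, 37 °C compound exposure.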

[6] = qHTS assay to identify small molecule agonists of the RXR signaling pathway - cell viability counter screen (AID 1159529); note: series mostly up to about 77 µM; nearly all actives have a fitted effect of over 50% in size
Procedure, shortened: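 Tox21 10K compounds were tested for cytotoxicity against GeneBLAzer RXR-alpha HEK 293T cells grown in 2% charcoal-stripped FBS. Exposure lasted 16 hr at 37 C, 5% CO2; viability read by CellTiter-Glo luminescence.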

[7] = qHTS assay to identify small molecule antagonists of the retinoic acid receptor (RAR) signaling pathway (AID 1159552; note: nearly all actives have a fitted effect of over 50% in size)
Procedure, shortened: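 Overnight-plated C3RL4 reporter cells get compound, then retinol to 1 uM final; plates sit 6 hr at 37 C, 5% CO2. A luciferase reagent is added and light output recorded after 30 min at room temperature.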

[8] = qHTS assay to identify small molecule agonists of the retinoic acid receptor (RAR) signaling pathway (AID 1159553); note: potency is the fitted concentration of half-maximal effect
Procedure, shortened: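 Agonist activity was scored in C3RL4 cells bearing a retinoic acid response element luciferase construct. Cells were treated with compounds for 6 hr at 37 C, and luciferase signal was measured as luminescence.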

[9] = qHTS assay to identify small molecule antagonists of the estrogen related receptor (ERR) signaling pathway from Tox21 library - cell viability counter screen (AID 1224834); note: nearly all actives have a fitted effect of over 30% in size
Procedure, shortened: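 Cytotoxicity of test substances is gauged in the same ERR cells used for the antagonist screen, after 17.5 h of compound treatment at 37 C, by CellTiter-Fluor fluorescence measured after 30 min.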

[10] = qHTS assay to identify small molecule antagonists of the vitamin D receptor (VDR) signaling pathway - cell viability counter screen (AID 743225); note: nearly all actives have a fitted effect of over 50% in size
Procedure, shortened: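 Cytotoxicity toward the VDR-bla HEK 293T line was scored by ATP-based CellTiter-Glo luminescence, read in the wells already used for the beta-lactamase readout after 16 h compound treatment under 3 nM 1-alpha,25-dihydroxyvitamin D3 stimulation.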

[11] = qHTS assay to identify small molecule agonists of the AP-1 signaling pathway (AID 1159526; calls by dose curve)
[12] = qHTS assay to identify small molecule antagonists of the retinoid acid receptor (RAR) signaling pathway - cell viability counter screen (AID 1159551); note: nearly all actives have a fitted effect of over 35% in size
Procedure, shortened: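 Cytotoxicity counter screen in C3RL4 cells: 6 h compound exposure with 1 uM retinol (final), viability from cellular ATP by luminescence.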

[13] = target: Retinoic acid receptor RXR-alpha (Homo sapiens) (UniProt P19793); assay: qHTS assay to identify small molecule agonists of the RXR signaling pathway (AID 1159527; calls by dose curve; note: nearly all actives have a fitted effect of over 35% in size; note: potency is the fitted concentration of half-maximal effect)
Procedure, shortened: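 Reporter activation is measured as beta-lactamase activity via FRET substrate cleavage (emission 460/530 nm) in HEK 293T cells expressing an RXR-alpha-driven bla construct, following 16 hr compound exposure at 37 C.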

[14] = target: Nuclear receptor ROR-gamma (Homo sapiens) (UniProt P51449); assay: qHTS assay to identify small molecule antagonists of the retinoid-related orphan receptor gamma (ROR-gamma) signaling pathway (AID 1159521)
Procedure, shortened: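 Readout: ONE-Glo luciferase luminescence, 30 min at room temperature. System: Tet-on RORγ CHO, RORE-LUC. Sequence: compound 2 h, doxycycline 1 uM final, 16 h at 37 C.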

Sequence of Retinoic acid receptor RXR-alpha (Homo sapiens) (P19793 whole entry, looked up): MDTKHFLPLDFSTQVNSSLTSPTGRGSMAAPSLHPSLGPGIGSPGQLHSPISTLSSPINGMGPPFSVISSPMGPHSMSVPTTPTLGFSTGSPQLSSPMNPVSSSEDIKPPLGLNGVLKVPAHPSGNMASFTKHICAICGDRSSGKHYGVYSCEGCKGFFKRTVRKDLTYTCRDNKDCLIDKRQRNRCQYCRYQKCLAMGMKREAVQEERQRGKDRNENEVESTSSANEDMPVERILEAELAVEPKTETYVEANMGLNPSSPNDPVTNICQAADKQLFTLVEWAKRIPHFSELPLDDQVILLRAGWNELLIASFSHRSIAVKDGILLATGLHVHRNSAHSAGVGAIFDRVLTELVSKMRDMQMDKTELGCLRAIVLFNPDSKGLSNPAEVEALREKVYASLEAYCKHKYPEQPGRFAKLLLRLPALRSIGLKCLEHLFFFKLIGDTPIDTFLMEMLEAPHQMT

SMILES	Potency [1]	Potency [2]	Potency [3]	Potency [4]	Potency [5]	Potency [6]	Potency [7]	Potency [8]	Potency [9]	Potency [10]	Potency [11]	Potency [12]	Potency [13]	Potency [14]
CC1(C)C(C=C(Cl)Cl)C1C(=O)OC(C#N)c1ccc(F)c(Oc2ccccc2)c1 (configuration not stated)	inactive	inactive	inactive	inactive	inactive	inactive	inactive	inactive	inactive					
c1ccc2nc(N3CCNCC3)ccc2c1	inactive	inactive	inactive	inactive	inactive		inactive	inactive		inactive	inactive	inactive		
CN1[C@@H]2CC[C@H]1CC(O)C2 (some centres not stated)	inactive	inactive	inactive	inactive	inactive	inactive	inactive	inactive	inactive	inactive	inactive	inactive		
CCCCN(CCCC)C(=S)S	inactive	inactive	inactive	inactive	inactive	inactive	inactive	inactive	inactive	inactive		inactive	inactive	
c1csc(-c2ccc(-c3cccs3)s2)c1	inactive	49 µM (active)	inactive	inactive	inactive	inactive	inactive	1.72 µM (active)	inactive	inactive		inactive	21.9 µM (active)	
CO/N=C(\C(=O)OC)c1ccccc1CO/N=C(\C)c1cccc(C(F)(F)F)c1	inactive	inactive	inactive		inactive	inactive		inactive			inactive			0.77 µM (active)
[Cl-].[Cl-].[Cl-].[Yb+3]	inactive	inactive	inactive	inactive	inactive						inactive	inactive		
CC(C)(C)c1ccc(OP(=O)(Oc2ccccc2)Oc2ccccc2)cc1	inactive	inactive	inactive	inactive				inactive			inactive	inactive		
